# Pf growth 48h – P. falciparum growth inhibition at 48 hours (one generation); P. falciparum luciferase growth in erythrocytes, 48 h; Potency, µM (titrated, usually from 28.7 µM), for the others: at the top dose activity change, negative = inhibition, hits mostly inhibitors; 310,000 tested, 5.9% active; AID 504832; further: potency means the concentration at half of the fitted maximal effect
#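 In quantitative HTS format, infected erythrocytes bearing luciferase-reporter parasites were treated for a single generation at 37 C. Luminescence after adding detection reagent served as the growth measure.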
# Sm TGR block – S. mansoni TGR enzyme inhibition. purified TGR, DTNB reduction, TNB absorbance 405 nm. 360,000 tested, 3% active. Potency, µM (doses to about 114 µM), without a hit: at the top dose activity change, negative = inhibition, usual class: inhibitors; further: potency means the concentration at half of the fitted maximal effect; nearly all actives have a fitted effect of over 60% in size
#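 Kinetic colorimetric format: TGR-catalysed, NADPH-driven DTNB reduction monitored via TNB absorbance. Enzyme dispensed at 20 nM; compound exposure 15 min at room temperature before reaction start.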
# Giardia FBPA inh – blocks Giardia fructose-bisphosphate aldolase activity | A8B2U2 | purified Giardia FBPA | Potency, µM (titrated, usually from 59.6 µM), for inactives: at the highest dose activity, negative = inhibition, hits mostly inhibitors | 290,000 tested, 0.71% active | AID 2451; further: potency means the concentration at half of the fitted maximal effect; nearly all actives have a fitted effect of over 55% in size
# Target sequence (A8B2U2 whole entry, looked up): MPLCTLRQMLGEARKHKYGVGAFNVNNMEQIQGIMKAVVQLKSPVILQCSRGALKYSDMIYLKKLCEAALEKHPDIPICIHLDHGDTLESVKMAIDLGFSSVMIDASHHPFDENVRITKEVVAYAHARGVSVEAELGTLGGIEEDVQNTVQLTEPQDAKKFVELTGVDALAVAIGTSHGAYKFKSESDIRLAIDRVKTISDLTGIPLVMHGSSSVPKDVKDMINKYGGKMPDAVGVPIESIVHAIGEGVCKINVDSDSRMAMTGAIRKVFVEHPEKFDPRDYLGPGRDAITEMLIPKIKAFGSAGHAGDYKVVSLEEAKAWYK
#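 Giardia FBPA (40 nM reagent) was preincubated 10 min at RT with compound (up to 57.5 uM final), then substrate plus GAPDH/TPI/NAD/arsenate coupling system with diaphorase/resazurin was added; resorufin fluorescence (525/598 nm) was read after 20 min.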
# Pf growth 96h – P. falciparum growth inhibition at 96 hour, primary screen for plastid delayed-death inhibitors; P. falciparum luciferase reporter growth, 96 h; Potency, µM (titrated, usually from 28.7 µM), without a hit: at the top dose activity change, negative = inhibition, most hits filed as inhibitors; 320,000 tested, 6.9% active; AID 504834; further: potency means the concentration at half of the fitted maximal effect
#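 P. falciparum expressing integrated firefly luciferase, in erythrocytes at 2% hematocrit, 0.05% parasitemia, incubated with compounds 96 h at 37 C, 5% CO2. Growth inhibition read as loss of luminescence; two-generation exposure targets delayed-death apicoplast inhibitors.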
# HCMV antiviral – blocks human cytomegalovirus replication; HFF cells, HCMV-luciferase reporter, 72 h; hits give low values; activity change, negative = inhibition, % at 57.5 µM; 410,000 tested, 4.5% active; AID 1259415; in the data active means activity change below about -60%; inconclusive means no clear call, values can overlap the other calls; inactive means above about -39%
#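 Two-dose cell screen: HFF monolayers treated with compounds and infected with luciferase-expressing HCMV at 1 PFU/cell, 72 h at 37C, then lysed for luciferase measurement.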
# The depositor's hits bear a star; ? = inconclusive; . = no result shown; ! = not confirmed by another sample; [ ] = remark or other dose. A selection: hits, their analogues and other compounds. The true share with any hit is near 14%. Unless noted, the call rests on the fitted dose curve; in most records, active means well fitted curve in the direction sought with a large enough effect; inconclusive means small, poorly fitted or top-dose-only effect, or another doubt; inactive means no such curve, though single readings can be large; an effect the other way counts as inactive or inconclusive. On the % scale 0 is the no-effect control and ±100 the full control effect.
SMILES,Pf growth 48h,Sm TGR block,Giardia FBPA inh,Pf growth 96h,HCMV antiviral
O=C(Nc1cccc2c1CCCC2)c1cc([N+](=O)[O-])ccc1Cl,?,-24%,3%,?,-105*
COC(=O)c1sc2ncccc2c1OCc1cccc(Cl)c1,5%,9%,-10%,0%,-102*
CC(C)OC(=O)NCCOC(=O)Nc1ccc(Cl)cc1,0%,0%,-2%,?,-10
CC1=NN(c2ccc(C(=O)O)cc2)C(=O)/C1=C\c1ccc(OC(=O)c2cccs2)cc1,92%,-8%,-25%,5%,20
Clc1ccc(-n2cnnn2)cc1,11%,4%,6%,?,6
CCOC(CCNC(=O)CCC(=O)Nc1ccc2nc(N3CCN(C)CC3)cc(C)c2c1)OCC,-14%,15%,3%,?,26
COc1ccc(CC(=O)Nc2nc3ccc(F)cc3s2)cc1S(=O)(=O)N1CCOCC1,?,0%,10%,6.6µM*,6
Cc1ccc(S(=O)(=O)NNC(=O)c2cccs2)c(C)c1,22%,?,2%,0%,-4
COc1ccc(NC(=O)N(C)[C@H]2C[C@H]3c4[nH]c5ccc(-c6ccc(OC)cc6)cc5c4CCN3C[C@H]2[C@H](C)O)cc1,.,.,.,.,-104*
COc1cc(/C=C(/C#N)c2ccccc2F)ccc1OCc1ccccc1,12µM*,12%,-1%,-4%,-36
CCCCNc1c(-c2ccc(OC)c(SC3CCCCC3)c2)nc2ccc(C)cn12,.,.,.,.,-101*!
O=C(COC(=O)c1ccc(Br)cc1)Nc1ccccc1Br,-4%,-13%,8%,-2%,-33
CCc1nonc1NC(=O)c1oc2ccc(C)cc2c1C,67%,0%,.,?,15
O=C(O)c1cccc(-c2nc3ccccc3[nH]2)c1,197%,-6%,-5%,2.3µM*,32
CCc1ccc(CNC(=O)Cc2ccc(NC(=O)C3=C(C)OCCS3)cc2)cc1,126%,-2%,-7%,12µM*,-19
Cc1cccc(C2Nc3cccc4cccc(c34)N2)c1,4.7µM*,20µM*,?,7%,50
CCCCCC(O)C=CC1C(O)CC(O)C1CC=CCCCC(=O)O (stereo not drawn),.,.,.,.,9
CCc1ccc(C2=NN(CCC(=O)NC3CCCCCC3)C(=O)CC2)cc1,?,2%,.,10µM*,-7
Cc1sc2ncnc(NCC(c3ccco3)N(C)C)c2c1C (stereo not drawn),?,6%,5%,10%,-4
Cc1cc(C)cc(NC(=O)c2ccccc2CC[N+](=O)[O-])c1,?,40µM*,2%,4%,-5
FC(F)(F)c1cccc(-c2noc(-c3cc(-c4ccccc4)c(C(F)(F)F)s3)n2)c1,.,.,-2%,.,.
Cc1ccc(CNC(=O)c2oc3ccc(S(=O)(=O)N4CCC(C)CC4)cc3c2C)cc1,.,0%,.,.,-21
CCN(CC)S(=O)(=O)c1ccc(C)c(NCC(=O)Nc2ccc(C#N)c(Cl)c2)c1,?,-6%,-4%,5.2µM*,?
OC(C#CCN1CCOCC1)c1cccs1 (stereo not drawn),12%,28µM*,-4%,19%[5.75 µM],2
Cc1oc(-c2cc(F)ccc2F)nc1CN1CCN(c2cnccn2)CC1,13µM*,.,-2%,?,-19
SMILES,Pf growth 48h,Sm TGR block,Giardia FBPA inh,Pf growth 96h,HCMV antiviral
COc1ccc(NC(=S)Nc2ccc(N(C)C(C)=O)cc2)cc1,2%,-31%,-1%,-45%[1.15 µM],-98*
CC(C(=O)Nc1sc2c(c1C(=O)NCC1CCCO1)CCC2)N1C(=O)c2ccccc2C1=O (stereo not drawn),3%,-8%,-6%,7%,-100*
COc1ccc(CCNC(=O)c2cccc(S(=O)(=O)N3CCOCC3)c2)cc1OC,?,-11%,.,?,-8
CCn1c(-c2ccc(C)cc2)nn(CC(=O)NCCc2ccccc2)c1=S,-14%,0%,1%,?,-103*
COc1ccc(-c2sc3cc4c(cc3c2C#CC2(N)CCCCC2)OCO4)cc1,13µM*,-21%,.,?,-4
Cc1cccc(CSc2nc(-c3cccc(C)c3)nc3c2Cc2c(CO)cnc(C)c2O3)c1,.,2%,.,.,12
CO[C@H]1CN(C)C(=O)c2ccc(NS(=O)(=O)c3ccccc3F)cc2OC[C@H](C)NC[C@@H]1C,.,.,.,.,7

# Screening data: PubChem, National Center for Advancing Translational Sciences (NCATS)
